Screening results from PubChem BioAssay.
NALP1 yeast inh: NALP1 inhibition; S. cerevisiae NALP1/ASC/caspase-1 growth, X-gal OD620, 72 h; inhibition, % at 10 µM; 0.61% of 280,000 active; AID 2071; in the data active means inhibition mostly above about 24%, no sharp cut-off; inactive means mostly below about 32%
SUMO Mot1 rescue: inhibitors of SUMOylation pathway: yeast Mot1-301 growth rescue. S. cerevisiae Mot1-301 growth rescue, ATP luminescence, 38.5C; percent above DMSO median, 100 means doubled. growth rescue, % at 18.8 µM. 1% of 320,000 active;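 active means every valid replicate shows activation above 250% relative to neutral control wells; inactive means the rest, any valid replicate at or below 250%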;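 further: OY570 slx delta 5 strain wells were the positive control but not used for scaling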
CHT allo act: allosterically activates the human high affinity choline transporter; 0.49% of 310,000 active; CHT-expressing cells, membrane potential dye, choline EC20; active compounds read high; LV-AA mutant CHT in HEK293 cells; B-score at 10 µM; Q9GZV3;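 active means initial fluorescence not abnormally high and integrated response B-score, plate-corrected, over 3 SD above library mean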
Target sequence (Q9GZV3 whole entry, looked up): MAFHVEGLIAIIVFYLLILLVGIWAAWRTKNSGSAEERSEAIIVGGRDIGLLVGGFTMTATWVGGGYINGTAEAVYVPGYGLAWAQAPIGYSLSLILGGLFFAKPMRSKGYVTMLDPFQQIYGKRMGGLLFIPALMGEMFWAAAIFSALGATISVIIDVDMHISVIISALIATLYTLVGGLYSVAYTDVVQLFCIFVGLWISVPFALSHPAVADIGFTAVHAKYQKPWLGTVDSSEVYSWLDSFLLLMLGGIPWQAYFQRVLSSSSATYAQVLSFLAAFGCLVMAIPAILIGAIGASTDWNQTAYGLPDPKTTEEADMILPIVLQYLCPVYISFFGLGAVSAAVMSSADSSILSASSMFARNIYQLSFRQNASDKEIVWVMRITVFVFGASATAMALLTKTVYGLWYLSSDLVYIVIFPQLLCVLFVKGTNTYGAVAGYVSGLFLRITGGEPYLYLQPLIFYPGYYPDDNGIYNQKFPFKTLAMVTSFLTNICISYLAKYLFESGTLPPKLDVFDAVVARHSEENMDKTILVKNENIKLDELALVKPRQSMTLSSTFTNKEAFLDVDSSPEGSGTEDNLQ
Bfl-1 A1 inh: inhibitors of the anti-apoptotic protein A1, read as caspase activation; MEF A1-2A-BIM cells, Caspase-Glo 3/7 luminescence, 3 h; percent of clofoctol response, vehicle zero; caspase activation, % (concentration not given with the values); 0.066% of 330,000 active;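 active means over half of replicate activation scores above 10%, or exactly half above 10 with the replicate mean above 10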
NALP3 yeast inh: blocks the NALP3 inflammasome reconstituted in yeast; Yeast reconstituted NLRP3/ASC/caspase-1, beta-gal luminescence, 24 h; inhibition, % at 10 µM; 0.39% of 330,000 active; AID 2825;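 active means inhibition of 50% or more; inactive means inhibition below 50%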;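 further: plate controls were induced DMSO wells for no effect and uninduced yeast grown without galactose for full effect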
CHT block: inhibits the human high affinity choline transporter. Q9GZV3. CHT-expressing cells, membrane potential dye, choline response; active compounds read low. B-score at 10 µM. 0.86% of 310,000 active. AID 488975;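 active means B-score over 3 SD under the library average, and starting fluorescence ratio not unusually high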;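 further: choline stimulus applied at its EC90 after an EC20 pre-addition; B-score computed on integrated fluorescence ratio after choline addition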
CHT block conf: confirmation of human choline transporter CHT inhibitors; shares compounds with CHT block; CHT-expressing cells, choline membrane potential dye; LV-to-AA substituted CHT, HEK293 cells; CHT activity remaining % of control (active compounds read low), % at 10 µM; 70% of 2,400 active;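 active means choline transporter activity left, mean of duplicates at 10 µM, below buffer-only control mean minus 3 SD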;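 further: depolarization triggered by choline at its EC90 following an EC20 pre-addition; 0% = hemicholinium-3 full block and 100% = buffer-only control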
HEK293 CHT ctr: counter-screen for CHT inhibitors: effect in parental HEK293 cells | shares compounds with CHT block | membrane potential dye, choline response; active = decrease or increase beyond buffer ±3SD | membrane potential ratio readout (active if shifted either direction beyond buffer ±3SD; no single direction) at 10 µM | 4% of 2,400 active | AID 493222;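 further: parental cells lack the transporter so any hit is non-specific; ratio is peak minus trough fluorescence over baseline after EC90 choline challenge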
Starred values were filed as active, the others as inactive; i = inactive; / = no result shown. An excerpt weighted towards active compounds, which were near 3% of everything screened.

SMILES	NALP1 yeast inh	SUMO Mot1 rescue	CHT allo act	Bfl-1 A1 inh	NALP3 yeast inh	CHT block	CHT block conf	HEK293 CHT ctr
COC(=O)c1ccc(/C(O)=C(\C#N)c2nc3ccccc3s2)cc1	-13.5	64.6	i	-2.4	11.9	-6.45*	i	i
Cc1c(C)c2c(c(C)c1O)CC[C@@](C)(CCC[C@H](C)CCC[C@H](C)CCCC(C)C)O2	/	35.0	i	0.5	7.1	i	/	/
COc1ccc(C(=O)N2CCCC(O)C2)cc1OC1CCN(C(C)C)CC1 (configuration not stated)	1.6	-5.0	i	-1.2	8.1	-7.07*	61.5%*	i
CCOc1ccc(CCNC(=O)Cn2nc(C)c3c(C)n(-c4ccccc4)nc3c2=O)cc1OCC	5.6	-0.4	i	-1.7	-7.6	i	/	/
CCC(Sc1nnc(-c2ccc(C)c(Cl)c2)n1CC)C(=O)Nc1nccs1 (configuration not stated)	-10.1	17.3	i	0.0	25.0	-5.93*	50.2%*	i
Cn1c(Cl)cnc1C(O)(c1ccccc1)c1ccccc1	-27.7	-23.4	i	0.3	15.1	i	/	/
CC(CCc1ccccc1)NC(=O)CCc1cn(C)c2ccccc12 (configuration not stated)	29.2	87.4	i	-0.7	9.9	i	/	/
Cn1c(-c2ccccc2O)cc2ccccc21	15.8	-3.1	i	1.5	12.1	-8.06*	50.6%*	i
CCCCCCCC/C=C\CCCCCCCC(=O)NCCO	/	8.8	i	-0.2	24.8	i	/	/
c1ccc(CCc2nn3c(Cc4ccccc4)nnc3s2)cc1	-12.2	-3.2	i	-0.7	-56.6	-5.37*	56.2%*	i
COc1ccc2ncc(S(=O)(=O)c3ccccc3)c(N3CCC4(CC3)OCCO4)c2c1	20.5	49.5	i	0.7	9.3	-5.86*	51.8%*	i
Cc1ccc(CNC(=O)N[C@@H](Cc2ccccc2)C(=O)O)cc1	26.3	-7.0	i	0.0	3.9	-16.2*	59.9%*	i
CCCCNC(=O)/C(C#N)=C/c1ccc(-c2ccc(S(=O)(=O)N3CCOCC3)cc2)o1	21.9	89.1	i	-0.7	7.2	-4.96*	68.6%*	i
COc1ccc(Cc2nnc(NC(=O)c3ccccc3[N+](=O)[O-])s2)cc1	22.5	-8.4	i	0.9	10.0	-7.14*	26.4%*	i
CCN(CC(=O)NCc1cccs1)CC(=O)Nc1ccccc1C	/	-1.8	/	0.7	1.6	/	/	/
CCN(CCCNC(=O)C1CCN(C(=O)c2cc3sccc3n2C)CC1)Cc1ccccc1	21.4	37.5	i	-0.6	-14.2	i	/	/
COc1ccc(-c2cc3c(=O)n(CC(=O)NCCN4CCCC4)nc(C)n3n2)cc1	17.5	7.8	i	0.1	-3.3	i	/	/
N#Cc1ccc(CSc2ccccn2)c(Cl)c1	-7.4	1.5	i	0.1	11.8	i	/	/
O=S(=O)(NCc1csc(-c2cccs2)n1)c1ccc(Cl)cc1	22.7	134.0	i	0.4	21.7	-6.63*	70.3%*	i
CCc1nnc(NC(=O)c2cc(S(=O)(=O)N3CCN(c4ccccc4)CC3)ccc2Cl)s1	9.0	-0.8	i	0.3	1.5	i	/	/
CS(=O)(=O)c1ncc(Cl)c(C(=O)Nc2ccc(OC(F)F)cc2)n1	5.8	-9.7	i	17.7*	28.9	-6.46*	50.1%*	i
O=C(Nc1ccc(S(=O)(=O)Nc2cnc3ccccc3n2)cc1)c1ccc(Cl)c([N+](=O)[O-])c1	19.5	7.9	i	0.8	7.1	-6.1*	59.6%*	i
CCc1cc(C(=O)N(CCCOC)c2c(N)n(Cc3ccccc3)c(=O)[nH]c2=O)sc1C	/	3.0	i	0.3	24.4	i	/	/
O=C(Nc1ccccc1N1CCCCC1)c1ccc(Cl)c([N+](=O)[O-])c1	18.1	570.3	i	1.6	23.2	i	/	/
CC1(C(=O)NNC(=O)c2cccc([N+](=O)[O-])c2)CC1(Br)Br (configuration not stated)	15.4	0.8	i	-1.1	-1.8	i	/	/
SMILES	NALP1 yeast inh	SUMO Mot1 rescue	CHT allo act	Bfl-1 A1 inh	NALP3 yeast inh	CHT block	CHT block conf	HEK293 CHT ctr
Cc1ccc(C(=O)N/C(=C/c2ccco2)C(=O)Nc2cccc(C)c2)cc1	-3.0	448.9	i	0.4	-29.3	-5.72*	61.6%*	i
O=C(N/N=C\c1cccs1)c1ccccc1-n1cccc1	5.8	112.3	i	-0.1	13.7	-5.34*	i	i
COc1ccccc1OCCNC(=O)C1CCN(C(C)=O)CC1	17.3	-9.8	i	0.5	6.4	i	/	/
Cc1ccc(NC(=S)NNc2ccc([N+](=O)[O-])cc2S(=O)(=O)Nc2ccccc2C(=O)O)cc1C	10.5	6.5	i	-0.3	/	-7.19*	50.0%*	i
N#CC(C#N)=C1NC2(CCCCC2)Cc2ccccc21	6.3	-0.4	i	-0.3	1.5	i	/	/
O=C(Nc1scc(-c2ccccc2)c1C(=O)O)c1ccccc1F	-4.7	-20.0	i	-7.1	28.9	i	/	/
CCOP(=O)(c1ccc(N(C)C)cc1)C(O)c1ccc(C)cc1 (configuration not stated)	-0.1	-9.3	i	-0.7	-2.9	i	/	/
CCOC(=O)c1cnc2c(C(F)(F)F)cccc2c1N1CCOCC1	4.3	45.5	i	0.5	12.8	-5.79*	52.1%*	i
COC(=O)CCCCCN1C(=O)NC(C2CC2)C(C(=O)OCc2ccccc2)=C1C (configuration not stated)	/	146.6	i	1.5	5.1	-5.37*	65.2%*	i
CCC(C(=O)Nc1ccc(OC)c(Cl)c1)c1ccccc1 (configuration not stated)	18.4	/	i	-0.4	22.6	-6.58*	i	i
Cc1c(C)c2ccc(OCC(=O)NCCCn3ccnc3)c(C)c2oc1=O	1.7	-8.4	i	0.6	-10.5	i	/	/
Cc1ccc(C(C)NC(=S)NCc2ccc(F)cc2)cc1C (configuration not stated)	14.0	12.9	i	0.3	25.0	-5.15*	71.4%*	i
CCOc1ccc2nc(NC(=O)C34CC5CC(CC(NC(C)=O)(C5)C3)C4)sc2c1	-9.9	0.0	i	-1.0	5.9	i	/	/
